Laboratory results as given in PubChem BioAssay (NCI).
Compounds without any hit were thinned out: in the full panel of roughly 79,000, 15% have a hit. A number with no mark means an inactive call. Calls of active or inactive are those of the source. Cut-off read from the data, not from the text of the source: active = growth inhibition above about 70%; inactive = the rest.

Assay: NCI Yeast Anticancer Drug Screen. Data for the bub3 strain (AID 167)
Settings: S. cerevisiae bub3 mutant strain, at 50.0 µM (retest, dose inferred, filed as 5.0), stronger effect = higher value
Method in brief: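 Compounds were applied to a genetically altered yeast strain carrying a cell-cycle control defect. Growth inhibition was scored against vehicle-treated controls.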

SMILES | growth inhibition
Oc1ccc2c(ccc3ccccc32)c1 | 88% (active)
ClCc1ccc2ccc3ccc(CCl)nc3c2n1 | 95% (active)
CC(=O)c1c(O)c2ccc(Cl)cc2[nH]c1=O | 91% (active)
O=C(c1ccc(Cl)cc1)c1ccc(OCCCOc2ccc(C(=O)c3ccc(Cl)cc3)cc2)cc1 | -14%
C=C1CC2(C[C@@H](c3ccccc3)O[C@@H](c3ccccc3)C2)OC1=O (stereo not given in full) | 98% (active)
O=C(N=Nc1c(O)[nH]c2ccccc12)C(O)(c1ccccc1)c1ccccc1 | 38%
C/C(=N\O)c1ccc2c3c(ccc([N+](=O)[O-])c13)CC2 | 7%
N#CS/C(Cl)=C(/C(Cl)=C(Cl)Cl)[N+](=O)[O-] | 99% (active)
N#C/C(=C1C=C/C(=N/O)C=C/1Cl)c1ccccc1 | 18%
O=C1/C(=C/c2ccc(Cl)c(Cl)c2)CN(C(=O)CCN2CCOCC2)C/C1=C\c1ccc(Cl)c(Cl)c1 | 89% (active)

Same assay, conditions: S. cerevisiae bub3 mutant strain, at 50.0 µM, stronger effect = higher value

SMILES | growth inhibition
Oc1c(Br)cc(Cl)cc1Br | 96% (active)
COc1ccc(C2Oc3ccc(Cl)cc3C=C2[N+](=O)[O-])cc1OC (stereo not given) | 86.7% (active)
COC(=O)C(=O)CC(=O)c1cccc(Cl)c1 | 82.7% (active)
O/N=C(/C[N+]12CN3CN(CN(C3)C1)C2)c1ccc(I)cc1 | 77.6% (active)
COc1cc(CCN=Cc2cc(Cl)cc(Cl)c2O)c([N+](=O)[O-])cc1OC | 77.7% (active)
COc1ccc2c(c1OC)C1=C(C2=O)c2cc3c(cc2CCN1)OCO3 | 68.4%
CC(C)(C)[Si](C)(C)OCC1OC(n2cc(I)c(N)nc2=O)C(O[Si](C)(C)C(C)(C)C)C1O[Si](C)(C)C(C)(C)C (stereo not given) | 38.4%
O=S(=O)(Nc1ccccn1)c1ccc(NCc2c3ccccc3nc3cc(Cl)ccc23)cc1 | 34.8%
OCc1ccc2c(c1)CC1(C2)Cc2cc3c(cc2C1O)CCC3 (stereo not given) | 33.2%
COc1cc(C(c2cc3c(cc2O)OCO3)N2CCOCC2)ccc1O (stereo not given) | 42.9%
CCCCCCCCCCCCCCSC(=N)N | 98.7% (active)
Cc1ccccc1NC(=S)Nc1ccccc1O | 98.3% (active)
c1cc2cc(Cc3ccc4[nH]ccc4c3)ccc2[nH]1 | 43.2%
N=C(N)c1ccc(-c2ccc(-c3ccc(C(=N)N)cc3)o2)cc1 | 92.8% (active)
O=c1oc2c/c(=C\c3ccccc3)c(=O)c3cccc1c3-2 | 86.7% (active)
CCCCCCCC(=O)/C=C/c1ccc(C)cc1 | 65.8%
COc1ccc(CCC2(C)OCCC(C)O2)cc1 (stereo not given) | -16.1%
O=C(O)C(SC1=NNC2(C(=O)N1)c1ccccc1-c1ccccc12)SC1=NNC2(C(=O)N1)c1ccccc1-c1ccccc12 | 98% (active)
CC1(C)NNC(=S)NN1 | 2.4%
O=C([O-])c1ccccc1[I+]c1ccc(C2CCCCC2)cc1 | 71.8% (active)

SMILES | growth inhibition
ClC1=C(Cl)C(Cl)(C(Cl)(Cl)Cl)C(Cl)=C1Cl | 99.7% (active)
Cn1nc(N)c2cccnc21 | -6.1%
CC(C)(C)c1ccc(-n2c3nc(=O)n(-c4ccccc4C(F)(F)F)c(=O)c-3cc3ccccc32)cc1 | 47.1%
C/C(=N\Nc1ccccn1)c1ccccn1 | 49.9%
COc1ccc2c(C)cc(N/N=C(\C)c3ccccn3)nc2c1 | 99.7% (active)
CC([NH-])C(=O)O.[Cu+2].[NH-]C(Cc1cnc[nH]1)C(=O)O (stereo not given) | 99% (active)
COc1ccc(C)cc1NC(=O)ON=C1CCCCC1 | 91.7% (active)
Oc1c(N(Cc2ccccc2)Cc2ccccc2)ccc2cccnc12 | 98.8% (active)
Cc1ccc2[nH]c3cc4ccncc4cc3c2c1 | 97.2% (active)
Cc1ccc2nn(-c3ccc(O)cc3)nc2c1 | 74.5% (active)
Oc1ccc2c(ccc3ccccc32)c1 | 99% (active)
ClCc1ccc2ccc3ccc(CCl)nc3c2n1 | 59%
CC(=O)c1c(O)c2ccc(Cl)cc2[nH]c1=O | 38.2%
O=C(c1ccc(Cl)cc1)c1ccc(OCCCOc2ccc(C(=O)c3ccc(Cl)cc3)cc2)cc1 | -14.6%
C=C1CC2(C[C@@H](c3ccccc3)O[C@@H](c3ccccc3)C2)OC1=O (stereo not given in full) | 95.2% (active)
O=C(N=Nc1c(O)[nH]c2ccccc12)C(O)(c1ccccc1)c1ccccc1 | 25.9%
C/C(=N\O)c1ccc2c3c(ccc([N+](=O)[O-])c13)CC2 | 85.2% (active)
N#CS/C(Cl)=C(/C(Cl)=C(Cl)Cl)[N+](=O)[O-] | 85.7% (active)
N#C/C(=C1C=C/C(=N/O)C=C/1Cl)c1ccccc1 | 28.1%
O=C1/C(=C/c2ccc(Cl)c(Cl)c2)CN(C(=O)CCN2CCOCC2)C/C1=C\c1ccc(Cl)c(Cl)c1 | 89% (active)

Assay: NCI Yeast Anticancer Drug Screen. Data for the mlh1 rad18 strain (AID 175)
Settings: S. cerevisiae mlh1 rad18 strain growth inhibition; at 5.0 µM (retest, dose inferred, filed as 0.5); stronger effect = higher value
Method in brief: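 Cells of a genetically altered yeast strain, deficient in DNA damage repair, were treated with compound. Their growth was then compared with that of vehicle-treated cultures to give inhibition.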

SMILES | growth inhibition
Oc1c(Br)cc(Cl)cc1Br | 3%
COc1ccc(C2Oc3ccc(Cl)cc3C=C2[N+](=O)[O-])cc1OC (stereo not given) | 95% (active)
COC(=O)C(=O)CC(=O)c1cccc(Cl)c1 | 12%
O/N=C(/C[N+]12CN3CN(CN(C3)C1)C2)c1ccc(I)cc1 | 12%
COc1cc(CCN=Cc2cc(Cl)cc(Cl)c2O)c([N+](=O)[O-])cc1OC | 64%
COc1ccc2c(c1OC)C1=C(C2=O)c2cc3c(cc2CCN1)OCO3 | 8%
CC(C)(C)[Si](C)(C)OCC1OC(n2cc(I)c(N)nc2=O)C(O[Si](C)(C)C(C)(C)C)C1O[Si](C)(C)C(C)(C)C (stereo not given) | 33%
O=S(=O)(Nc1ccccn1)c1ccc(NCc2c3ccccc3nc3cc(Cl)ccc23)cc1 | 3%
OCc1ccc2c(c1)CC1(C2)Cc2cc3c(cc2C1O)CCC3 (stereo not given) | 20%
COc1cc(C(c2cc3c(cc2O)OCO3)N2CCOCC2)ccc1O (stereo not given) | -5%
CCCCCCCCCCCCCCSC(=N)N | 95% (active)
Cc1ccccc1NC(=S)Nc1ccccc1O | -3%
c1cc2cc(Cc3ccc4[nH]ccc4c3)ccc2[nH]1 | 32%
N=C(N)c1ccc(-c2ccc(-c3ccc(C(=N)N)cc3)o2)cc1 | -10%
O=c1oc2c/c(=C\c3ccccc3)c(=O)c3cccc1c3-2 | 28%
CCCCCCCC(=O)/C=C/c1ccc(C)cc1 | -128%
COc1ccc(CCC2(C)OCCC(C)O2)cc1 (stereo not given) | 19%
O=C(O)C(SC1=NNC2(C(=O)N1)c1ccccc1-c1ccccc12)SC1=NNC2(C(=O)N1)c1ccccc1-c1ccccc12 | -15%
CC1(C)NNC(=S)NN1 | 20%
O=C([O-])c1ccccc1[I+]c1ccc(C2CCCCC2)cc1 | 32%

SMILES | growth inhibition
ClC1=C(Cl)C(Cl)(C(Cl)(Cl)Cl)C(Cl)=C1Cl | 99% (active)
Cn1nc(N)c2cccnc21 | 1%
CC(C)(C)c1ccc(-n2c3nc(=O)n(-c4ccccc4C(F)(F)F)c(=O)c-3cc3ccccc32)cc1 | 15%
C/C(=N\Nc1ccccn1)c1ccccn1 | 60%
COc1ccc2c(C)cc(N/N=C(\C)c3ccccn3)nc2c1 | -2%
CC([NH-])C(=O)O.[Cu+2].[NH-]C(Cc1cnc[nH]1)C(=O)O (stereo not given) | -7%
COc1ccc(C)cc1NC(=O)ON=C1CCCCC1 | 48%
Oc1c(N(Cc2ccccc2)Cc2ccccc2)ccc2cccnc12 | 1%
Cc1ccc2[nH]c3cc4ccncc4cc3c2c1 | 40%
Cc1ccc2nn(-c3ccc(O)cc3)nc2c1 | 12%
Oc1ccc2c(ccc3ccccc32)c1 | -1%
ClCc1ccc2ccc3ccc(CCl)nc3c2n1 | 72% (active)
CC(=O)c1c(O)c2ccc(Cl)cc2[nH]c1=O | 72% (active)
O=C(c1ccc(Cl)cc1)c1ccc(OCCCOc2ccc(C(=O)c3ccc(Cl)cc3)cc2)cc1 | -22%
C=C1CC2(C[C@@H](c3ccccc3)O[C@@H](c3ccccc3)C2)OC1=O (stereo not given in full) | 15%
O=C(N=Nc1c(O)[nH]c2ccccc12)C(O)(c1ccccc1)c1ccccc1 | 29%
C/C(=N\O)c1ccc2c3c(ccc([N+](=O)[O-])c13)CC2 | 8%
N#CS/C(Cl)=C(/C(Cl)=C(Cl)Cl)[N+](=O)[O-] | -15%
N#C/C(=C1C=C/C(=N/O)C=C/1Cl)c1ccccc1 | -11%
O=C1/C(=C/c2ccc(Cl)c(Cl)c2)CN(C(=O)CCN2CCOCC2)C/C1=C\c1ccc(Cl)c(Cl)c1 | 99% (active)
